Measurements as given in the supplement of paper PMC10849652.
Of roughly 8,800 targets only a part is listed; those with a hit were picked by preference. About 0.5% of all pairs of compound and target were hits. Values without a mark were called inactive.

Key:
Assay in all cases: log2 fold change, soluble protein after heating vs DMSO (PISA); higher = thermal stabilisation; K562 lysate, 10 uM; active = over 0.2 and 3.5 SD of the protein, either way, in both replicates (recomputed)
ibrutinib = compound: C=CC(=O)N1CCC[C@@H](n2nc(-c3ccc(Oc4ccccc4)cc3)c3c(N)ncnc32)C1 [ibrutinib]
In short: (§1)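 Values give the log-two fold change in thermal stability against solvent controls, from duplicates. Crude K562 extract at 1 mg/mL protein, made by dounce homogenisation in PBS pH 7.4 with 1 mM MgCl2, was treated with 10 μM compound for 30 min. After 3 min heating across 48°C-58°C, aliquots were pooled, adjusted to 0.5% NP-40 at 4°C and centrifuged at 21,000xg for 90 min. The supernatant was measured by TMTpro 16plex LC-MS/MS with channel sums equalised.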

[1] = compound: CC(=O)c1cnc2ccc(-c3cc(Cl)c(O)c(Cl)c3)nc2c1N[C@H]1CC[C@H](CN(C)C)CC1
In short: as §1

ralimetinib = compound: CC(C)(C)Cn1c(N)nc2ccc(-c3[nH]c(C(C)(C)C)nc3-c3ccc(F)cc3)nc21 [ralimetinib]
In short: as §1

[2] = compound: CC(C)(O)CC(=O)NCCn1ccc2ncnc(Nc3ccc(Oc4cccc(C(F)(F)F)c4)c(Cl)c3)c21
In short: as §1

[3] = compound: CC(C)C1=C2N=C(C=C(N2N=C1)NCC3=CC=CC=C3)NCCCCCCN
In short: as §1

[4] = compound: CC1=C(C(CC(=O)N1)C2=CC=C(C=C2)C(F)(F)F)C(=O)NC3=C(C=C4C(=C3)C=NN4)F
In short: as §1

[5] = compound: CC1=C(C2=C(C=C1)C(=O)C3=CC=CC=C3N2CCCN)C
In short: as §1

[6] = compound: CC1=C(C=C(C=C1)NC(=O)C2=CC(=CC=C2)C(C)(C)C#N)NC3=CC4=C(C=C3)N=CN(C4=O)C
In short: as §1

[7] = compound: CC1=C(C=C(C=C1)NC(=O)C2=CC(=CC=C2)N(C)C)NC(=O)C3=CC=C(C=C3)O
In short: as §1

[8] = compound: CC1=CC=C(C=C1)SC2=C3C=C(SC3=CN=C2)C(=O)N
In short: as §1

vemurafenib = compound: CCCS(=O)(=O)Nc1ccc(F)c(C(=O)c2c[nH]c3ncc(-c4ccc(Cl)cc4)cc23)c1F [vemurafenib]
In short: as §1

[9] = compound: CCCS(=O)(=O)Nc1ccc(F)c(C(=O)c2c[nH]c3ncc(Cl)cc23)c1F
In short: as §1

barasertib = compound: CCN(CCCOc1ccc2c(Nc3cc(CC(=O)Nc4cccc(F)c4)[nH]n3)ncnc2c1)CCOP(=O)(O)O [barasertib]
In short: as §1

[10] = compound: CC[C@@H]1C(=O)N(C)c2cnc(Nc3ccc(C(=O)NC4CCN(C)CC4)cc3OC)nc2N1C1CCCC1
In short: as §1

volasertib = compound: CC[C@@H]1C(=O)N(C)c2cnc(Nc3ccc(C(=O)N[C@H]4CC[C@H](N5CCN(CC6CC6)CC5)CC4)cc3OC)nc2N1C(C)C [volasertib]
In short: as §1

[11] = compound: CCn1c(C(=O)N(C2CC2)C2CC2)cc2c3c(ncn3C)c(Nc3cc(C)n(C)n3)nc21
In short: as §1

[12] = compound: CCn1cc(-c2ccnc3[nH]c(-c4cccc(CN(C)C)c4)cc23)c(-c2ccc(NC(=O)N(C)C)cc2)n1
In short: as §1

[13] = compound: CN1CCC(CNc2ccc3ncc(-c4cccc(OC(F)(F)F)c4)n3n2)CC1
In short: as §1

saracatinib = compound: CN1CCN(CCOc2cc(OC3CCOCC3)c3c(Nc4c(Cl)ccc5c4OCO5)ncnc3c2)CC1 [saracatinib]
In short: as §1

sotrastaurin = compound: CN1CCN(c2nc(C3=C(c4c[nH]c5ccccc45)C(=O)NC3=O)c3ccccc3n2)CC1 [sotrastaurin]
In short: as §1

Chain of UniProt O15111 (O15111 whole entry, looked up): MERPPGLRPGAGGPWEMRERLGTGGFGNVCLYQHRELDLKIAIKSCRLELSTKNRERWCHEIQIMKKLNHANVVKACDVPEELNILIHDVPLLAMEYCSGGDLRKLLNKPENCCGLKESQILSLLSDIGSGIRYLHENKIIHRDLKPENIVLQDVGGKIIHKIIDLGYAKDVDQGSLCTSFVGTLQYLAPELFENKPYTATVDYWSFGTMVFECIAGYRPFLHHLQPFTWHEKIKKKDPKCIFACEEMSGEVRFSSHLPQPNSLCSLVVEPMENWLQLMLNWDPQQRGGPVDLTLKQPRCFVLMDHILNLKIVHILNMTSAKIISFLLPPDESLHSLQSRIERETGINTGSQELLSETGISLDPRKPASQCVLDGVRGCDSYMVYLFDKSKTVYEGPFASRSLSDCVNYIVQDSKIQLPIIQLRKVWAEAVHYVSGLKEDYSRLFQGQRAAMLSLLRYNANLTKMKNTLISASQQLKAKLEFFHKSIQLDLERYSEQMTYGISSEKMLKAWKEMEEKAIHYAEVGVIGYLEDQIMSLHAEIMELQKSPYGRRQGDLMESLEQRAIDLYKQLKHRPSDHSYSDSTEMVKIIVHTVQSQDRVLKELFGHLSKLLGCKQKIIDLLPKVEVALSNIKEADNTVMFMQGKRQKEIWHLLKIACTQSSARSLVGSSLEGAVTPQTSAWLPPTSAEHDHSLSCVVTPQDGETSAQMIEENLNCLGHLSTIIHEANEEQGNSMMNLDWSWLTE
Chain of UniProt Q8WUH1 (Q8WUH1 whole entry, looked up): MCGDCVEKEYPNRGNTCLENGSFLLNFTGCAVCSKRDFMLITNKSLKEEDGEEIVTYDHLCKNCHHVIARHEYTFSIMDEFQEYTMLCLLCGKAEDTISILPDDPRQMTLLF
Chain of UniProt Q13057 (Q13057 whole entry, looked up): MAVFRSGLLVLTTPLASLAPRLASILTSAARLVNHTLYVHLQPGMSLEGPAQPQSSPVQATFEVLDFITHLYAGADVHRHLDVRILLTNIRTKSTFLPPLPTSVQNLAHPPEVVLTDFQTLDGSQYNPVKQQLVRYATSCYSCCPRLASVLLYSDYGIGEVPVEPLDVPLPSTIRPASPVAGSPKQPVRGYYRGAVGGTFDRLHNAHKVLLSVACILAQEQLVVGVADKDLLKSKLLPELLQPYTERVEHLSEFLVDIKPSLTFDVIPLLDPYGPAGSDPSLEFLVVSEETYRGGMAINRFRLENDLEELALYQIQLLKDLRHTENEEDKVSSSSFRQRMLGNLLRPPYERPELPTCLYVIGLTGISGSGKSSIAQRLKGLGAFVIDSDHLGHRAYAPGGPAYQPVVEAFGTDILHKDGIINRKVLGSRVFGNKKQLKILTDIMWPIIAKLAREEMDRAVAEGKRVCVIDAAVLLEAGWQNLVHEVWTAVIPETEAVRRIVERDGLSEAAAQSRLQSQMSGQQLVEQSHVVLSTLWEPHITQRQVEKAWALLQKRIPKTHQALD
Chain of UniProt A8TX70 (A8TX70 whole entry, looked up): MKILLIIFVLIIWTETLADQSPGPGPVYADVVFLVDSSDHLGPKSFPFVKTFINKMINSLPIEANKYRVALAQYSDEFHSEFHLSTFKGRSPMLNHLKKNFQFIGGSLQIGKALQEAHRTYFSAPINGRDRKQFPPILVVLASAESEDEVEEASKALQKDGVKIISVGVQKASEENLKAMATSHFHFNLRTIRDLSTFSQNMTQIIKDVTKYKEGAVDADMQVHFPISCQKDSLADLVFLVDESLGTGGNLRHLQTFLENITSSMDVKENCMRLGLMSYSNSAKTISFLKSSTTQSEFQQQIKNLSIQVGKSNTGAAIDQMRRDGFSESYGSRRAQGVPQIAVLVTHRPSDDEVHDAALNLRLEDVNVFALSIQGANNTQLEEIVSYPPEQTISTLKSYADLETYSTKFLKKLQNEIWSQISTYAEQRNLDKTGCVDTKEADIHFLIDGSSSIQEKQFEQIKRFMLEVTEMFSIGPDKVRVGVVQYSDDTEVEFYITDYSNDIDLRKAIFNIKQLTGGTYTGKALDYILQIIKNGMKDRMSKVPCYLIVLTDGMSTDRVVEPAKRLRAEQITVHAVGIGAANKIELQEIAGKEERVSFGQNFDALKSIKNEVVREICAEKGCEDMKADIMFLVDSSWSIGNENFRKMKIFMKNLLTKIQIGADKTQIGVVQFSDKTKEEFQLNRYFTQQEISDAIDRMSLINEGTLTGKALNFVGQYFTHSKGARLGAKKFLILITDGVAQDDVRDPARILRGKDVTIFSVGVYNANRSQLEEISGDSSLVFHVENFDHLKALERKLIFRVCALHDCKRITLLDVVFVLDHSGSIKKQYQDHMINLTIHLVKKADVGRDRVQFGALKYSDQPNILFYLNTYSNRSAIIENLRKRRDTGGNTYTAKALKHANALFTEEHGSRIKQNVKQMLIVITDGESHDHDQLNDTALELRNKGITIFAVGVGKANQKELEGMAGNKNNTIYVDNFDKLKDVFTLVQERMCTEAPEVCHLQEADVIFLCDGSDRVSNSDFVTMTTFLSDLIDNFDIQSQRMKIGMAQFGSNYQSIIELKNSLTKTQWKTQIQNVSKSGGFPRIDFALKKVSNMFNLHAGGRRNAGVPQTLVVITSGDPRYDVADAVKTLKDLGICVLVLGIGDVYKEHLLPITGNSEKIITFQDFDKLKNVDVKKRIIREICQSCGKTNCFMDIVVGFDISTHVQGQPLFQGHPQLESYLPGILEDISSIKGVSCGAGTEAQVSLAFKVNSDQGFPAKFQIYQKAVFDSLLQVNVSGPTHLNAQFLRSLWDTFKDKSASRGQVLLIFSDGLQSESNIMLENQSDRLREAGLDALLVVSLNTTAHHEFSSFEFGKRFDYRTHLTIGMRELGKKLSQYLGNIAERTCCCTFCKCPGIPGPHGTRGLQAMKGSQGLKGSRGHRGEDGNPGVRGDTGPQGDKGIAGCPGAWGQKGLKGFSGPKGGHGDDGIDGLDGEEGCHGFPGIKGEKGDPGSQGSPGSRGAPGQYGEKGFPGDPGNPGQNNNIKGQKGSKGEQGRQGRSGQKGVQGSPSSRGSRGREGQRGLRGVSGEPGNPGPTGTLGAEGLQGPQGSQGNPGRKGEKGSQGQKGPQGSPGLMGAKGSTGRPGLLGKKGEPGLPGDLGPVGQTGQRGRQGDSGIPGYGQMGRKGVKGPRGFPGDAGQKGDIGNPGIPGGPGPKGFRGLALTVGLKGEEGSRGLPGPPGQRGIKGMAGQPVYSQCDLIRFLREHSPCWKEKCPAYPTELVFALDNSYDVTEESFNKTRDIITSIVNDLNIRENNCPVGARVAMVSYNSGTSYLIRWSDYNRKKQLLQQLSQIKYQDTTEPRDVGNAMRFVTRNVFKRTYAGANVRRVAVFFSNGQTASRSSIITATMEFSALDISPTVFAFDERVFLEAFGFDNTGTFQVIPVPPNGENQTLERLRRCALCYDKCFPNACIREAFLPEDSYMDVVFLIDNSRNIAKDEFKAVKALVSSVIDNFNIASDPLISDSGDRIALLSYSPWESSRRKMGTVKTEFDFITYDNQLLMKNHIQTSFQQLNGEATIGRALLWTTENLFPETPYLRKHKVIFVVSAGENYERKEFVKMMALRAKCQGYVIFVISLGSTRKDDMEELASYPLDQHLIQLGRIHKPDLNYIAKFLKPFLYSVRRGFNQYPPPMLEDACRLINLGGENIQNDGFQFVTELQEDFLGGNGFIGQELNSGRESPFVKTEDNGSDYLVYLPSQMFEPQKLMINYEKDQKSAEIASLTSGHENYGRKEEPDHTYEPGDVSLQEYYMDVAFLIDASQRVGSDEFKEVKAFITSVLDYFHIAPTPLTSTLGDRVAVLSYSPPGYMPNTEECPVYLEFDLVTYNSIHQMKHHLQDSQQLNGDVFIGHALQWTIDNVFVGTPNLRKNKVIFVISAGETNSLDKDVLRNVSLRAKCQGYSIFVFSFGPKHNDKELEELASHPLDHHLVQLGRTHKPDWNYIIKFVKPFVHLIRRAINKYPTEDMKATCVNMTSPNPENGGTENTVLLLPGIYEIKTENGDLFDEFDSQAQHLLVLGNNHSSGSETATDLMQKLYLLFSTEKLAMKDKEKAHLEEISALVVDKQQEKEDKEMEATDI
Chain of UniProt Q9BY43 (Q9BY43 whole entry, looked up): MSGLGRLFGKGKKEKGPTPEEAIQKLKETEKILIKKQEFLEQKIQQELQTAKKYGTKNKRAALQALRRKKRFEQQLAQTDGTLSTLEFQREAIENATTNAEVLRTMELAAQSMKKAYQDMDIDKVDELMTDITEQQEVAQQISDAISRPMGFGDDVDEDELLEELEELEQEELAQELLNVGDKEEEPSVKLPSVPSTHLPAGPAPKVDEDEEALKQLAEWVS
Chain of UniProt Q5EBM0 (Q5EBM0 whole entry, looked up): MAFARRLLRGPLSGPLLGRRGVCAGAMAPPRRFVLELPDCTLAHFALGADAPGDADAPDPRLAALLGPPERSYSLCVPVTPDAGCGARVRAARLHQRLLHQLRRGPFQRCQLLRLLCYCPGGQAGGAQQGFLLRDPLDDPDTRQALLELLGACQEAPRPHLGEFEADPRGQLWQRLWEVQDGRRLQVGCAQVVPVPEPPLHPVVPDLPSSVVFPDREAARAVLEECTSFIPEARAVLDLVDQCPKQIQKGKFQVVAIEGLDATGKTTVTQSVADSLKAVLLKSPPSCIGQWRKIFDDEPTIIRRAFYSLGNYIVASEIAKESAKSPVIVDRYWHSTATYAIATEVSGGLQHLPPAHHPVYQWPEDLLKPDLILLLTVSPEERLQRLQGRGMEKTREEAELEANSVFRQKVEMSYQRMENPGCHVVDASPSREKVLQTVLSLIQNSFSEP
Chain of UniProt P19784 (P19784 whole entry, looked up): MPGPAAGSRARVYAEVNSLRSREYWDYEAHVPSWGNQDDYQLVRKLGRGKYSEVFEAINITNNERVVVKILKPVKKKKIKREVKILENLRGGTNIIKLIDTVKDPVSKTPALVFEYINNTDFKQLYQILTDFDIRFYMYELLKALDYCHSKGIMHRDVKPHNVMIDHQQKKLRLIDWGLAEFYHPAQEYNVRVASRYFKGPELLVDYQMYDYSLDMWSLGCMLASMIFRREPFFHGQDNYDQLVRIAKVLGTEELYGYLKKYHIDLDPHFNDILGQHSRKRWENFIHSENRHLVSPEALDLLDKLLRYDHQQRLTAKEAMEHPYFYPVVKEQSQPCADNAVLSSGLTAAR

Target | log2 fold change (ibrutinib) | log2 fold change [1] | log2 fold change (ralimetinib) | log2 fold change [2] | log2 fold change [3] | log2 fold change [4] | log2 fold change [5] | log2 fold change [6] | log2 fold change [7] | log2 fold change [8] | log2 fold change (vemurafenib) | log2 fold change [9] | log2 fold change (barasertib) | log2 fold change [10] | log2 fold change (volasertib) | log2 fold change [11] | log2 fold change [12] | log2 fold change [13] | log2 fold change (saracatinib) | log2 fold change (sotrastaurin)
DCP1A (UniProt Q9NPI6) | 0 | -0.016 | 0.004 | -0.042 | 0.025 | 0.013 | -0.02 | 0.046 | 0.011 | 0 | 0.023 | 0.017 | -0.066 | 0.077 | -0.055 | 0.029 | -0.082 | 0.059 | -0.006 | -0.053
CIAO2A (UniProt Q9H5X1) | 0.005 | 0.044 | 0.053 | -0.034 | 0.056 | 0.032 | -0.06 | -0.026 | -0.067 | -0.02 | -0.028 | -0.032 | 0.094 | -0.042 | -0.007 | 0.026 | 0.233 | -0.203 | 0.033 | 0.034
CNP (UniProt P09543) | 0.024 | 0.01 | 0.028 | 0.019 | 0.022 | 0.042 | 0.038 | -0.018 | -0.015 | 0.01 | 0.005 | -0.011 | 0.003 | -0.097 | -0.022 | 0.019 | -0.023 | -0.028 | 0.01 | -0.008
COMT (UniProt P21964) | 0.01 | 0.019 | 0.01 | 0.016 | 0.009 | -0.045 | 0.002 | 0.031 | 0.019 | 0.01 | -0.052 | 0.012 | 0.024 | -0.101 | -0.056 | 0.039 | 0.026 | 0.005 | 0.008 | 0.036
COL6A5 (UniProt A8TX70) | 0.046 | -0.023 | -0.083 | -0.141 | 0.018 | 0.063 | -0.038 | 0.108 | -0.011 | -0.053 | 0.073 | 0.041 | 0.09 | 0.078 | -0.044 | -0.055 | -0.834 (active) | 0.374 | -0.048 | -0.03
CHUK (UniProt O15111) | 0.034 | 0.04 | 0.063 | 0.071 | 0.014 | -0.047 | -0.014 | -0.013 | 0.009 | -0.016 | 0.026 | 0.001 | 0.059 | -0.095 | -0.047 | -0.045 | 0.111 | -0.097 | 0.059 | 0.017
COASY isoform 2 (UniProt Q13057) | 0.024 | -0.015 | 0.103 | 0.002 | -0.003 | 0.013 | -0.001 | -0.013 | 0.037 | 0.014 | 0.076 | 0.017 | 0.011 | -0.075 | -0.098 | 0.034 | -0.063 | 0.038 | 0.021 | 0.079
COG7 (UniProt P83436) | -0.04 | -0.012 | 0.03 | 0.006 | -0.049 | -0.034 | -0.001 | -0.029 | 0.058 | -0.007 | 0.003 | 0.018 | 0.017 | -0.054 | -0.076 | -0.003 | -0.209 | -0.019 | 0.05 | 0.039
CSTF2 (UniProt P33240) | 0.244 (active) | -0.001 | 0.025 | -0.033 | -0.022 | -0.033 | -0.02 | -0.011 | 0.052 | 0.011 | 0.011 | -0.015 | 0.27 (active) | 0.062 | -0.012 | -0.037 | -0.053 | 0.042 | 0.007 | 0.038
CNST (UniProt Q6PJW8) | 0 | 0.006 | 0.031 | 0.022 | 0.012 | 0.176 | -0.01 | -0.035 | 0.006 | -0.002 | 0.002 | -0.026 | -0.07 | 0.079 | -0.008 | 0.02 | -0.066 | 0.019 | 0.033 | 0.039
DDX39A (UniProt O00148) | -0.005 | 0.062 | -0.009 | 0.029 | 0.022 | 0 | 0.009 | -0.032 | -0.016 | -0.004 | 0.021 | 0.021 | 0.047 | -0.049 | -0.071 | -0.028 | -0.041 | -0.027 | -0.032 | -0.002
CHMP4A isoform 2 (UniProt Q9BY43) | -0.002 | 0.011 | 0.03 | -0.041 | 0.036 | 0.011 | -0.02 | 0.036 | -0.03 | -0.007 | 0 | -0.002 | -0.053 | 0.064 | 0.039 | -0.002 | -0.278 (active) | 0.222 | 0.048 | 0.024
CMPK2 (UniProt Q5EBM0) | 0.012 | 0.045 | -0.012 | 0.012 | 0.026 | 0.014 | 0.027 | 0.009 | -0.018 | -0.01 | 0.026 | 0.048 | 0.155 | 0.018 | 0.015 | -0.03 | -0.001 | 0.007 | 0.006 | -0.019
CSNK2A2 (UniProt P19784) | -0.015 | 0.666 (active) | 0.012 | -0.014 | -0.01 | -0.046 | 0.185 | -0.017 | 0.003 | 0 | -0.219 | -0.005 | -0.044 | -0.031 | -0.082 | 0.011 | -0.092 | 0.418 | 0 | 0.023
CHURC1 isoform 2 (UniProt Q8WUH1) | 0.055 | 0.05 | 0.027 | -0.077 | 0.07 | -0.065 | 0.057 | 0.085 | -0.102 | 0.004 | 0.019 | -0.166 | 0.194 | 0.038 | 0.129 | 0.018 | -0.108 | 0.024 | -0.071 | -0.013
COX20 isoform 2 (UniProt Q5RI15) | 0.28 | 0.017 | 0.084 | 0.032 | -0.003 | -0.007 | -0.04 | 0.003 | 0.001 | -0.023 | 0.011 | -0.011 | -0.329 | 0.144 | 0.021 | -0.015 | 0.623 (active) | -0.232 | -0.015 | 0.001
